Test results from article PMC4336329 (PLoS ONE, 2015).
Among all 310,000 compounds or so, about 14,000 (4.5%) showed an effect of 50% or more. Effects have a minus sign here. This excerpt belongs to a sample that is enriched for strong results. Where a SMILES comes first, the peptide text is derived from it. The star is where a group is joined. PhAc = O=C(Cc1ccccc1)*; OBn = c1ccc(CO*)cc1

Biological target: human ether-à-go-go-related gene (hERG) potassium channel (human, UniProt Q12809)
Experiment: primary screen, population patch clamp on CHO cells stably expressing hERG; higher = less effect of the substance
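Note: peak tail current of the secondary pulse compared with the same well before compound.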

Chain of human ether-à-go-go-related gene (hERG) potassium channel (Q12809 whole entry, looked up): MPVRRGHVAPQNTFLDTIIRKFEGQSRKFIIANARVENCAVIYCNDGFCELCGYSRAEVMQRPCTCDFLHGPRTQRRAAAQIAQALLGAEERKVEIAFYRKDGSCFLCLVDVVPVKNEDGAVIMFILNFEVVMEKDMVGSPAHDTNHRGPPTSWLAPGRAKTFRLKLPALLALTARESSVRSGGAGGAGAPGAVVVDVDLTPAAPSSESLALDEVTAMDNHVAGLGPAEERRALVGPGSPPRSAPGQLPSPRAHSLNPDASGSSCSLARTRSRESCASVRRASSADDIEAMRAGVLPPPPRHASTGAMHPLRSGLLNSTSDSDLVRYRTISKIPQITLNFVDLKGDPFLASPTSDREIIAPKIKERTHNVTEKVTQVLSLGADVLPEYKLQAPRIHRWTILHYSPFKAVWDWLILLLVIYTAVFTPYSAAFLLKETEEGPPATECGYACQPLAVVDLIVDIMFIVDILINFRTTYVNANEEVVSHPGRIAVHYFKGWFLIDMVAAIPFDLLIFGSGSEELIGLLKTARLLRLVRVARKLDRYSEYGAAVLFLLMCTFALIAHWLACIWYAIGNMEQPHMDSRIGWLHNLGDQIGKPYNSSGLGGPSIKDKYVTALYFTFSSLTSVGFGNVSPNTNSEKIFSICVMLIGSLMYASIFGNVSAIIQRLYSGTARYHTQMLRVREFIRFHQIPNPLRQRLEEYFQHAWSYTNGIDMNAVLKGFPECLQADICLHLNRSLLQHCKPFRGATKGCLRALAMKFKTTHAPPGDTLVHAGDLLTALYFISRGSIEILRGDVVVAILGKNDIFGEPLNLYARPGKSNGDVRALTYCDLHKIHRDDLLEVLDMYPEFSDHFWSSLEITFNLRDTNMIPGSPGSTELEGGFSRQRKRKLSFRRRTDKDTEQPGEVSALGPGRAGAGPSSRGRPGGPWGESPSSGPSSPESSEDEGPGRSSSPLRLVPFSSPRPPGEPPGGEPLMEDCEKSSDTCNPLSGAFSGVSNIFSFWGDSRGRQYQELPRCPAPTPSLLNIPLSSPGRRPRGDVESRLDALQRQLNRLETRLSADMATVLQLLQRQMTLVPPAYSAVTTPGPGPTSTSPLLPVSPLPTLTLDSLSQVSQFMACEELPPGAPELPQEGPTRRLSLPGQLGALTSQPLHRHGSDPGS

Row | SMILES | hERG current change (%, negative = inhibition) at 10uM [%]
1 | COc1ccc(C(=O)Nc2sc3c(c2C(=O)O)CC(C)(C)OC3)cc1 | -2.18
2 | CC(=O)Nc1ccc(S(=O)(=O)Nc2c(C)nn(-c3ccccc3)c2C)cc1 | -7.68
3 | C=CCN1C(=O)c2ccc(C(=O)N(C)CC(=O)Nc3ccc(Br)cc3C)cc2C1=O | -52.5
4 | CCCN1CCC(NC(=O)Nc2ccc([N+](=O)[O-])cc2)CC1 | -32.2
5 | Cc1ccc(S(=O)(=O)N(C)C)cc1NC(=O)C1CCCCC1 | -1.12
6 | COC(=O)CNC(=O)CNC(=O)Nc1ccccc1Cl | 9.2
7 | COC(=O)C1CCN(C(=O)Cc2ccc(OC)c(OC)c2)CC1 | 0.292
8 | O=C(Cn1c(=O)oc2ccccc21)c1ccccc1 | -5.11
9 | Cc1cc(NC(=O)CSc2nnc(COc3ccccc3)n2Cc2ccco2)no1 | 2.24
10 | O=C(CN1CCN(c2ccccn2)CC1)Nc1ccc(F)c(F)c1 | -27.6
11 | CN1CC(C(=O)c2ccc([N+](=O)[O-])cc2)C(c2ccc(Cl)cc2)C1 (centres unmarked) | -75.6
12 | CCOc1cc(C(=O)OC(C)C(=O)Nc2ccc(S(N)(=O)=O)cc2)ccc1OCC(=O)N1CCOCC1 (centres unmarked) | -5.65
13 | Cn1c(=O)c2c(nc(OCc3ccccc3)n2C)n(C)c1=O | 4.72
14 | O=C(CNC(=O)Cc1ccccc1)NCC(=O)OCc1ccccc1 (PhAc-Gly-Gly-OBn) | 12.4
15 | O=C(CN1CCN(Cc2ccccc2)CC1)NC(c1ccccc1)c1ccccc1.O=C(O)C(=O)O | -59.8
16 | O=C(CN1CCOCC1)Nc1ncc(Cc2cccc3ccccc23)s1 | -23.3
17 | CCOC(=O)C1C(c2ccc(O)cc2)NC(=O)NC1(O)C(F)(F)F (centres unmarked) | 2.48
18 | O=C(NCCCN1CCN(Cc2ccccc2)CC1)C1CCN(c2nnc(-n3cccc3)s2)CC1 | -48.5
19 | Cc1ccc(S(=O)(=O)N2CCC(c3nnc(SCCN4CCCC4)n3C)CC2)cc1 | 17.7
20 | COc1ccc(C(=O)N/N=C/c2sc(=O)n(Cc3cccc(C(=O)O)c3)c2Cl)cc1 | -1.9
21 | O=C(C[n+]1cc(Br)cc(Br)c1)c1ccccc1.[Br-] | 8.53

Row | SMILES | hERG current change (%, negative = inhibition) at 10uM [%]
22 | CCC(C)(C)NC(=O)Cn1c(-c2ccc(C)cc2)noc1=O | 13.5
23 | O=C(c1ccccn1)N1CCCC(N2CCN(c3ccc(F)cc3)CC2)C1 (centres unmarked) | -37.2
24 | CCOc1ccc(CC(=O)Nc2ccc(-c3ccc4nnc(C)n4n3)cc2)cc1 | -40.4
25 | Cc1ccc2c(c1)c1c(n2CC(O)CN2CCCCCC2)CCCC1.Cl (centres unmarked) | -65.6
26 | CCCCc1nc(SCC(=O)Nc2cccc(Cl)c2)n[nH]1 | -4.4
27 | Cc1c(C(=O)C(=O)NCCc2ccc(S(N)(=O)=O)cc2)c2ccccc2n1C | -13.4
28 | CCOC(=O)C1CCCN(CC(=O)Nc2c(C(=O)OC)[nH]c3ccc(Br)cc23)C1 (centres unmarked) | -30.9
29 | CCOC(=O)C1CCN(C(=S)Nc2cc(OC)c(OC)cc2C(=O)OC)CC1 | -10.9
30 | CN(CC(=O)Nc1cccc(F)c1)C(=O)c1ccccc1CCc1ccccc1 | 3.08
31 | CC(=O)N1CCN(c2ccccc2NC(=O)c2ccco2)CC1 | -38.9
32 | CCN(C(=O)COC(=O)c1ccc2ccccc2c1)c1c(N)n(Cc2ccccc2)c(=O)[nH]c1=O | 14.1
33 | Cc1cc(=O)n2nc(N3CCCC(C(=O)NCc4cccc(Br)c4)C3)sc2n1 (centres unmarked) | -30.2
34 | Cc1occc1C(=O)N1CCN(S(C)(=O)=O)CC1 | 7.58
35 | CCOc1ccc(/C=N/OCC(=O)NCc2ccco2)cc1 | -12.9
36 | CSc1cccc(CN2CCC(CCC(=O)NC3CC3)CC2)c1 | -62.6
37 | CCOC(=O)c1c(C)nc(-c2ccccc2)nc1NC(=O)CC | 1.29
38 | Cc1c(-c2ccccc2)[n+](=O)c(-c2ccco2)c(C)n1[O-] | 7.02
39 | CC1CCN(C(=O)/C(=C\c2ccccc2F)NC(=O)c2ccccc2)CC1 | -52.7
40 | C=CCCC(=O)NC1CC(C)(C)Cc2c1cnn2-c1cccc(F)c1 (centres unmarked) | -68.4
41 | O=C(CSc1nnc(-c2cccnc2)n1Cc1ccco1)c1ccc(Br)cc1 | -63.8
